The values below come from PubChem BioAssay (EPA / NIEHS).

Conditions in all cases: mRNA level, 48 h; actives raise or lower the signal
Read-out in assay [1]: Glutathione S-transferase M3 (GSTM3), GSTM3 (gene 2947)
In words: LTEA_HepaRG_GSTM3: Life Technologies and Expression Analysis (LTEA) Assay for Glutathione S-transferase M3 (GSTM3) using HepaRG (AID 2283501). In short, it runs like this: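 HepaRG, plated 48 h, then serum-free induction medium; test chemical 48 h, duplicate; 100 uM top, half-log x8, 0.5% DMSO. Read-out: GSTM3 mRNA (TaqMan qRT-PCR, Fluidigm array). Bidirectional fit vs DMSO.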

Read-out in assay [2]: Heat shock 70 kDa protein 1 (HSPA1A), gene 3303
Put plainly: LTEA_HepaRG_HSPA1A: Life Technologies and Expression Analysis (LTEA) Assay for Heat shock 70 kDa protein 1 (HSPA1A) using HepaRG (AID 2283502). In short, it runs like this: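 Readout is HSPA1A transcript level by microfluidic qRT-PCR, normalized to three housekeeping genes and analysed for gain or loss of signal relative to 0.5% DMSO. Human HepaRG cultures received test chemicals for 48 h at up to 100 uM.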

Read-out in assay [3]: Hypoxia-inducible factor 1-alpha (Homo sapiens) (UniProt Q16665)
In words: LTEA_HepaRG_HIF1A: Life Technologies and Expression Analysis (LTEA) Assay for Hypoxia-inducible factor 1 (HIF1A) Trancription factor using HepaRG (AID 2283503). In short, it runs like this: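 Differentiated HepaRG cells in serum-free induction medium exposed 48 h, in duplicate, to 8-point half-log series from 100 uM in 0.5% DMSO. HIF1A mRNA measured by TaqMan qRT-PCR, normalized to ACTB/GAPDH/POLR2A, fitted bidirectionally versus DMSO.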

Read-out in assay [4]: 3-Hydroxy-3-Methylglutaryl-CoA Synthase 2 (HMGCS2), HMGCS2 (gene 3158)
Put plainly: LTEA_HepaRG_HMGCS2: Life Technologies and Expression Analysis (LTEA) Assay for 3-Hydroxy-3-Methylglutaryl-CoA Synthase 2 (HMGCS2) using HepaRG (AID 2283504). In short, it runs like this: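 HepaRG, plated 48 h then switched to serum-free induction media; cmpd 8-pt, max 100 uM, 1/2-log, 0.5% DMSO, n=2, 48 h. HMGCS2 mRNA by Fluidigm TaqMan qRT-PCR, ACTB/GAPDH/POLR2A norm; bidirectional fit vs DMSO.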

Read-out in assay [5]: HGF (gene 3082)
In words: LTEA_HepaRG_HGF: Life Technologies and Expression Analysis (LTEA) Assay for Hepatocyte Growth Facto (HGF) using HepaRG (AID 2283505). In short, it runs like this: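 Read-out is HGF transcript level by qRT-PCR, normalized to three housekeeping genes, fitted bidirectionally against 0.5% DMSO vehicle. Human HepaRG cells received test chemicals for 48 h at up to 100 uM.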

Read-out in assay [6]: Insulin Like Growth Factor 1 (IGF1), IGF1 (gene 3479)
In words: LTEA_HepaRG_IGF1: Life Technologies and Expression Analysis (LTEA) Assay for Insulin Like Growth Factor 1 (IGF1) using HepaRG (AID 2283506). In short, it runs like this:
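HepaRG, plated 48 h, then switched to serum-free induction media; test chemical 8-pt half-log from 100 uM (0.5% DMSO), duplicate, 48 h. Lysis in RLT, TaqMan qRT-PCR, norm. ACTB/GAPDH/POLR2A. Bidirectional fit vs DMSO.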

Read-out in assay [7]: Insulin-like growth factor-binding protein 1 (IGFBP1), IGFBP1 (gene 3484)
Put plainly: LTEA_HepaRG_IGFBP1: Life Technologies and Expression Analysis (LTEA) Assay for Insulin-like growth factor-binding protein 1 (IGFBP1) using HepaRG (AID 2283508). In short, it runs like this: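 Thawed HepaRG cells are plated for 48 h, switched to serum-free induction medium, then dosed in duplicate for another 48 h (100 uM top, half-log steps). Lysates in RLT go to qRT-PCR, and gain or loss of signal is fitted relative to vehicle.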

Read-out in assay [8]: Interleukin 6 (IL6), IL6 (gene 3569)
In words: LTEA_HepaRG_IL6: Life Technologies and Expression Analysis (LTEA) Assay for Interleukin 6 (IL6) using HepaRG (AID 2283509). In short, it runs like this:
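Differentiated human HepaRG cells, plated 48 h then switched to serum-free induction medium, were exposed in duplicate for 48 h to eight half-log concentrations up to 100 uM in 0.5% DMSO. IL6 mRNA measured by qRT-PCR, normalized to ACTB/GAPDH/POLR2A.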

Read-out in assay [9]: Potassium channel subfamily K member 1 (KCNK1), KCNK1 (gene 3775)
Put plainly: LTEA_HepaRG_KCNK1: Life Technologies and Expression Analysis (LTEA) Assay for Potassium channel subfamily K member 1 (KCNK1) using HepaRG (AID 2283511). A digest of the protocol: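 Differentiated human HepaRG cells in serum-free induction medium were exposed in duplicate for 48 h to 8 half-log concentrations up to 100 uM in 0.5% DMSO. KCNK1 mRNA was measured by TaqMan qRT-PCR, normalized to ACTB, GAPDH and POLR2A, and fitted bidirectionally versus DMSO.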

Read-out in assay [10]: Keratin 19 (KRT19), KRT19 (gene 3880)
Put plainly: LTEA_HepaRG_KRT19: Life Technologies and Expression Analysis (LTEA) Assay for Keratin 19 (KRT19) using HepaRG (AID 2283512). A digest of the protocol:
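KRT19 transcript levels, measured by Fluidigm qRT-PCR against three housekeeping genes, are fitted for gain or loss of signal relative to DMSO. Human HepaRG cells receive test chemicals (top 100 uM, half-log steps, 0.5% DMSO) for 48 hours.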

Read-out in assay [11]: JUN Transcription Factor, JUN (gene 3725)
Put plainly: LTEA_HepaRG_JUN: Life Technologies and Expression Analysis (LTEA) Assay for JUN Transcription Factor using HepaRG (AID 2283513). A digest of the protocol: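 Cells plated 48 h, medium switched to serum-free induction medium, then dosed 48 h (100 uM top, half-log dilutions, 0.5% DMSO). RNA isolated; JUN measured by qRT-PCR against three housekeeping genes; gain or loss fitted relative to DMSO.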

Read-out in assay [12]: Lipase C (LIPC), LIPC (gene 3990)
Put plainly: LTEA_HepaRG_LIPC: Life Technologies and Expression Analysis (LTEA) Assay for Lipase C (LIPC) using HepaRG (AID 2283514). A digest of the protocol: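 Differentiated human HepaRG cells in serum-free induction medium were exposed in duplicate for 48 h to eight concentrations (top 100 uM, half-log steps, 0.5% DMSO). LIPC mRNA was quantified by TaqMan qRT-PCR, normalized to ACTB, GAPDH and POLR2A, with bidirectional fitting versus DMSO.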

Read-out in assay [13]: Lipoprotein lipase (LPL), LPL (gene 4023)
Put plainly: LTEA_HepaRG_LPL: Life Technologies and Expression Analysis (LTEA) Assay for Lipoprotein lipase (LPL) using HepaRG (AID 2283515). In short, it runs like this:
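Differentiated human HepaRG cells in serum-free induction medium were exposed in duplicate for 48 h to eight half-log concentrations (top 100 uM) in 0.5% DMSO. LPL mRNA was quantified by TaqMan qRT-PCR, normalized to ACTB, GAPDH and POLR2A.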

Read-out in assay [14]: MicroRNA 122 (MIR122), gene 406906
Put plainly: LTEA_HepaRG_MIR122: Life Technologies and Expression Analysis (LTEA) Assay for MicroRNA 122 (MIR122) using HepaRG (AID 2283516). Note: the transcript read is the microRNA miR-122. A digest of the protocol:
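HepaRG plated 48 h, switched to serum-free induction medium, then treated in duplicate for 48 h (100 uM top, half-log steps, 0.5% DMSO vehicle). RNA isolated, qRT-PCR performed, concentration-response fitted both directions relative to DMSO.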

Read-out in assay [15]: matrix metalloproteinase-10 (MMP10), MMP10 (gene 4319)
In words: LTEA_HepaRG_MMP10: Life Technologies and Expression Analysis (LTEA) Assay for matrix metalloproteinase-10 (MMP10) using HepaRG (AID 2283517). In short, it runs like this:
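HepaRG, collagen I, ~100,000 cells/well; serum-free induction medium; 48 h exposure, duplicate, 8-pt half-log to 100 uM, 0.5% DMSO. Readout: TaqMan qRT-PCR, normalized to ACTB/GAPDH/POLR2A; bidirectional fit vs DMSO.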

Read-out in assay [16]: MYC, MYC (gene 4609)
Put plainly: LTEA_HepaRG_MYC: Life Technologies and Expression Analysis (LTEA) Assay for MYC using HepaRG (AID 2283518). In short, it runs like this:
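HepaRG, ~100,000 cells/well, collagen I; 48 h plating; serum-free induction medium; 48 h dosing, duplicate, 100 uM top, half-log, 0.5% DMSO; total RNA → qRT-PCR MYC; gain/loss fit vs DMSO.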

Read-out in assay [17]: matrix metalloproteinase-3 (MMP3), MMP3 (gene 4314)
Put plainly: LTEA_HepaRG_MMP3: Life Technologies and Expression Analysis (LTEA) Assay for matrix metalloproteinase-3 (MMP3) using HepaRG (AID 2283519). In short, it runs like this: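 Differentiated human HepaRG cells, plated 48 h on collagen I, were exposed in duplicate for 48 h in serum-free induction medium to eight half-log concentrations up to 100 uM in 0.5% DMSO. MMP3 mRNA was quantified by TaqMan qRT-PCR, normalised to ACTB, GAPDH and POLR2A.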

Read-out in assay [18]: Paternally Expressed 10 (PEG10), PEG10 (gene 23089)
In words: LTEA_HepaRG_PEG10: Life Technologies and Expression Analysis (LTEA) Assay for Paternally Expressed 10 (PEG10) using HepaRG (AID 2283520). In short, it runs like this: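 HepaRG, 48 h post-plating → serum-free induction medium → 48 h chemical exposure (duplicate, 8-pt, max 100 uM, half-log, 0.5% DMSO) → lysis in RLT → TaqMan qRT-PCR for PEG10, ACTB/GAPDH/POLR2A normalisation.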

Read-out in assay [19]: Intercellular Adhesion Molecule 1 (ICAM1), ICAM1 (gene 3383)
Put plainly: LTEA_HepaRG_ICAM1: Life Technologies and Expression Analysis (LTEA) Assay for Intercellular Adhesion Molecule 1 (ICAM1) using HepaRG (AID 2283507). A digest of the protocol:
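Readout is qRT-PCR mRNA level, normalized to three housekeeping genes and fitted bidirectionally against 0.5% DMSO vehicle. Human HepaRG cultures received compound for 48 h, top concentration 100 uM with half-log dilutions.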

SMILES strings stand for the structures. Calls of active or inactive are those of the source. Rule for the calls: active = hit-call score of the fitted dose curve at least 0.9, where 1 is the maximum; inactive = score below 0.9.

Hypoxia-inducible factor 1-alpha (Homo sapiens), sequence (Q16665 whole entry, looked up): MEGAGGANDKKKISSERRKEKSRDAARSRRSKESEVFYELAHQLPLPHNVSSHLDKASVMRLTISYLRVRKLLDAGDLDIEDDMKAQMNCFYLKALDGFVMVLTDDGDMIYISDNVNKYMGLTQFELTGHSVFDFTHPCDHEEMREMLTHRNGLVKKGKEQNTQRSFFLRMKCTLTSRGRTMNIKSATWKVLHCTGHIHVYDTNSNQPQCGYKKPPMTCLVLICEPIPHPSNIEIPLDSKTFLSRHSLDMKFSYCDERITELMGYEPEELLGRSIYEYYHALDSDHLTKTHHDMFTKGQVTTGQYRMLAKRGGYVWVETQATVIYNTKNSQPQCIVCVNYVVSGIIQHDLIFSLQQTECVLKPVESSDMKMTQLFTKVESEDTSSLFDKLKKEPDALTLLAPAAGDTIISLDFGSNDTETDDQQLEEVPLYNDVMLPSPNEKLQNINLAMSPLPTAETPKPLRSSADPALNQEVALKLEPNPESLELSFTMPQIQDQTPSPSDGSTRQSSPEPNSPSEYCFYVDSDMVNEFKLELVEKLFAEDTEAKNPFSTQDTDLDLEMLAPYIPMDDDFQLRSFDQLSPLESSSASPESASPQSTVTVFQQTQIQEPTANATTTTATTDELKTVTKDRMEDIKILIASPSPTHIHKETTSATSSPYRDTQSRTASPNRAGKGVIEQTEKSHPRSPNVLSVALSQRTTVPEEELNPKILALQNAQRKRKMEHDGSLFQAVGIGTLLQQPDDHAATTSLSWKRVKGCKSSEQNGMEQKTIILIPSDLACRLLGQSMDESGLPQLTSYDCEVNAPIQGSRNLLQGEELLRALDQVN

As a reminder, the AC50 is the concentration giving half of the maximal activity seen. For the compound `c1ccc2c(c1)-c1cccc3cccc-2c13`, the compound was classed as inactive in assay [1], in assay [2], in assay [3], in assay [4], in [5] and in assay [6]. Further, the call in assay [7], in assay [8], in assay [9], in assay [10], in [11] and in [12] was inactive. For the same compound, the compound was called inactive in assay [13], in [14], in assay [15], in assay [16] and in assay [17]. Moreover, the AC50 in assay [18] was 50 µM (active).

With `Nc1ccc(Cl)cc1N`, the result in assay [1], in assay [19], in assay [9], in assay [11] and in [15] was inactive. Besides, the AC50 in [2] is 20.6 µM (active); in [3], 19.7 µM (active); in assay [4] it was 34.1 µM (active); in assay [5], 33.6 µM (active); in assay [6], 25 µM (active); in assay [7], 16.1 µM (active). The AC50 was 33.5 µM (active) in assay [10]; 17.3 µM (active) in [12]; 13.2 µM (active) in assay [13]; 21 µM (active) in assay [14]; 13.4 µM (active) in assay [16]; 14.2 µM (active) in [18].

As for `COC(=O)Nc1nc2ccccc2[nH]1`, the result in assay [1], in assay [2], in assay [3], in assay [4], in assay [5] and in assay [6] was inactive. Further, the result in assay [7], in assay [8], in [9], in assay [11], in [12] and in [13] was inactive. The compound was classed as inactive in [14], in [15], in assay [16], in assay [17] and in assay [18]. In addition, in assay [10], the concentration at half-maximal activity (AC50) was 7.44 µM (active).
